Measured values from PubChem BioAssay AID652208 (Broad Institute, 2013).
Results with a measured potency or affinity are listed apart. Calls of active or inactive are those of the source.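 Rule for the calls: active = Loss of cell signal with fitted half-effect dose at or below twice the top valid tested dose; inconclusive = Poor fit, or flat fit from -70 to -30 percent; inactive = Half-effect above limit, rising signal, or flat within 30 percent.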

Assay: viability loss in HEK293T cells – cell-based, cherry-picks, cytotoxicity control for HIV Vif inhibitor project, dose response (AID 652208)
Conditions: CellTiter-Glo luminescence, 24 h; series mostly up to 26 µM

Row | Structure (SMILES) | outcome
1 | CCN(CC(=O)Nc1c(F)cccc1F)C(=O)c1cccc(-n2cccc2)c1 | inactive
2 | CN1CCN(C(=S)c2ccc(OCC(=O)Nc3cccc(C(F)(F)F)c3)cc2)CC1 | inactive
3 | COc1cccc(N2CCN(S(=O)(=O)c3cc4c(cc3C)N(C)CCO4)CC2)c1 | inactive
4 | O=C(O)c1ccc(S(=O)(=O)c2ccc3c(c2)C(=O)N(c2ccc(Br)cc2)C3=O)cc1 | inactive
5 | COc1ccc(C(=O)NCc2oc(-c3ccccc3)cc2C(=O)O)cc1 | inactive
6 | CC(C)OC(=O)c1cn(-c2ccccc2)nc1-c1ccc2c(c1)OCCO2 | inactive
7 | CN(C)c1ccc(C(O)Cc2nc3ccccc3n2C)cc1 (stereo not drawn) | inactive
8 | O=C1/C(=C/c2ccc(N3CCCC3)cc2)NC(=S)N1C1CC1 | inactive
9 | CCc1nnc(NC(=O)c2sc3nc4cc(C)ccc4cc3c2N)s1 | inactive
10 | COc1cc(OC)cc(C(=O)N[C@H](C(=O)Nc2ccc3c(c2)OCO3)C(C)C)c1 | inactive
11 | COc1cc(/C=C/C(=O)OCC(=O)N2CCCc3ccccc32)ccc1O | inactive
12 | CC1Cc2ccccc2N1C(=O)COC(=O)c1ccccc1NCCO (stereo not drawn) | inactive
13 | O=C(Nc1cnccn1)Nc1ccccc1Cl | inactive
14 | N#Cc1c2ccc(OCC(N)=O)cc2n2ccccc12 | inactive
15 | COc1ccccc1Oc1coc2cc(OCC(N)=O)ccc2c1=O | inactive
16 | FC(F)(F)c1nnc2c3ccccc3c(Cl)nn12 | inactive
17 | CC(=O)Nc1ccc(C2(c3ccc(NC(C)=O)cc3)NC(=O)c3ccccc32)cc1 | inactive
18 | O=c1sc(N2CCN(c3ccc(F)cc3)CC2)nc2ccsc12 | inactive
